Measured values reported in PubChem BioAssay (NCI).
This is part of a sample that, as a whole, favours compounds with a hit. Of some 83,000 tested, about 20% had one in any assay.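 Note: values are percent growth. 100 is the growth of untreated cells, values between 100 and 0 indicate rising inhibition; between -100 and 0 indicates cell death.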 The source made the active and inactive calls. Rule for the calls: active = growth percent below 10; inactive = the rest.

test system: MDA-MB-468 breast; assay: NCI-60 one-dose screen, 48 h (100 = growth as untreated, 0 = no growth, -100 = all killed); details: 10 µM unless noted

| SMILES | growth |
| --- | --- |
| COc1ccccc1NC(=O)c1cc2cc(Br)ccc2cc1O | -9.27% (active) |
| O=[N+]([O-])c1ccc(C2CC(c3ccccc3)=Nc3ccccc3S2)cc1 (stereo not given) | 77.7% (inactive) |
| Fc1ccc(Nc2nc3nonc3nc2Nc2ccc(F)cc2)cc1 | -4.42% (active) |
| CCN(CC)CCCNc1c2ccc(Cl)cc2nc2ccc(OC)cc12 | -34.6% (active) |
| COc1ccc2[nH]c(=O)c(CNc3ccc(Nc4nccc(-c5ccc(Cl)cc5)n4)cc3)cc2c1 | 88% (inactive) |
| C=C1CCC2C3(C)COC(c4ccc(SC)cc4)OC3CCC2(C)C1C/C=C1/C(=O)OCC1O (stereo not given) | 77.4% (inactive) |
| O=C(O)c1ccc(-n2cc(CNc3ccc(C(F)(F)F)cc3)c(-c3ccccc3)n2)cc1 | 102% (inactive) |
| Cc1nc(S(=O)(=O)c2ccccc2)c(S(=O)(=O)Cc2ccc([N+](=O)[O-])cc2)o1 | 78.1% (inactive) |
| O=C1c2ccccc2NC(c2cn(-c3ccccc3)nc2-c2cccnc2)N1Cc1ccccc1 (stereo not given) | 102% (inactive) |
| Oc1ccccc1N=Cc1ccccc1 | 91% (inactive) |
| Cc1ccc2nc(NC(=O)CSc3nc(Nc4ccc([N+](=O)[O-])cc4)c(C#N)c(-c4ccccc4)n3)sc2c1 | 105% (inactive) |
| N#Cc1ccc(Oc2ccc3ccc(=O)oc3c2)cc1 | 93.4% (inactive) |
| O=C(CSc1nnc(-c2ccc(Cl)cc2)o1)Nc1ccc(C(=O)/C=C/c2ccccc2)cc1 | 98.7% (inactive) |
| Nc1c(C(=O)Nc2ccccc2F)sc2nc3c(cc12)CCCC3 | 26.4% (inactive) |
| c1ccc(Cn2cc(-c3nc4ccccc4s3)c3cccnc32)cc1 | 99.4% (inactive) |
| COc1ccc(/C=C2\C(=O)N=C3N2NC(c2cc(Br)ccc2O)C=C(C)N3c2ccccc2)cc1 (stereo not given) | 90.7% (inactive) |
| CCOC(=O)C1=C(c2ccccc2)N=C2N(c3ccccc3)N=C(C(C)=O)N2C1c1ccc(Br)cc1 (stereo not given) | 99.3% (inactive) |
| CN(C)C=Nc1cc(Cl)ccc1Cl | 102% (inactive) |
| O=C(Nc1cccc(Cl)c1)c1cc(N=Nc2ccc([N+](=O)[O-])cc2Cl)ccc1O | 67.8% (inactive) |
| COc1ccc(C2SCC(=O)N2NC(=O)c2ccc(NC(=O)c3ccccn3)cc2)cc1OC (stereo not given) | 104% (inactive) |

| SMILES | growth |
| --- | --- |
| COc1ccc(-c2ccc(C)n2-c2ccc(-c3nc4ccccc4s3)cc2)cc1 | 3.77% (active) |
| COc1ccc2c(c1)c(/C(O)=C1\COC(=O)C1=O)cn2Cc1ccc(F)cc1 | 100% (inactive) |
| Cc1nn2c(/C=C3/C(=O)Nc4ccc(Cl)cc43)c(-c3ccccc3)nc2s1 | 35.7% (inactive) |
| COc1cccc(N2CCN(CC(=O)N3CCN(c4nnc(-c5ccc(Cl)cc5)c(-c5ccc(Cl)cc5)n4)CC3)CC2)c1 | 76.5% (inactive) |
| O=Cc1c(OCc2cnnn2CC(=O)Nc2ccc(Br)cc2)ccc2ccccc12 | 95.6% (inactive) |
| O=C(O)CC1CCN(c2ccc3nnc(Cl)n3n2)CC1 | 101% (inactive) |
| CC/C(=C(\c1ccccc1)c1ccc(OCCN(C)C)cc1)c1ccccc1 | -13.3% (active) |
| O=c1[nH][n+](-c2ccc(Cl)cc2)no1 | 93.2% (inactive) |
| COc1cc([C@@H]2c3cc4c(cc3[C@H](O)[C@H]3COC[C@@H]23)OCO4)cc(OC)c1OC | 58% (inactive) |
| CCN(CC)CCn1c(=N)n(CC(O)c2ccc(Cl)c(Cl)c2)c2ccccc21 (stereo not given) | 21% (inactive) |
| NS(=O)(=O)c1ccc(CCn2c(SCC(=O)N/N=C/c3cccnc3)nc3ccccc3c2=O)cc1 | 92.9% (inactive) |
| CCOC(=O)c1sc(Nc2ccc(Cl)cc2)nc1C | -13.9% (active) |
| COc1cc(-c2nc3ccc(C)cc3[nH]2)ccc1OCC(=O)N=Nc1c(O)[nH]c2ccccc12 | -85.9% (active) |
| S=C(c1ccc2c(c1)OCO2)N1CCN(c2ccccc2Cl)CC1 | 80.8% (inactive) |
| COc1cc(-c2c3c(cn2CCN2CCCCC2)-c2oncc2CC3)cc(OC)c1OC | 94.6% (inactive) |
| O=C1/C(=C/c2ccccc2)SC(=S)N1CCc1ccc(O)cc1 | 73.9% (inactive) |
| CC(=O)c1ccc2c(c1)CCN2 | 104% (inactive) |
| COC(=O)c1c2c(c(C)[n+]([O-])c1C)C(=O)C(NCc1ccc(Br)cc1)=CC2=O | -16.6% (active) |
| O=c1c2cc(-c3ccc(F)cc3F)ccc2n(Nc2ccccc2)c(=O)n1-c1cccc(C(F)(F)F)c1 | -10.4% (active) |
| CC[C@]12C=CCN3CC[C@@]4(c5cc(NC(=O)CCC(=O)O[C@H]6CC[C@H]7[C@@H]8CCC9=CC(=O)CC[C@@H]9[C@H]8CC[C@]67C)c(OC)cc5N(C)[C@H]4[C@@](O)(C(=O)OC)[C@@H]1OC(C)=O)[C@@H]32 | 51.9% (inactive) |
